Data published in the supplement of paper PMC6555819.

Assays:
Test in all cases: PBM binding z-score (relative to random genomic background probes); higher = stronger binding; sequences stand for … in GC…GCGATTGACAGCGTAGAATGAAGG
[1] = system: FXR:RXRa (NR concentration 270 nM, RXRa partner concentration 90 nM)
In short: (§1)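 The probes on custom Agilent 4×180K protein-binding microarrays were double-stranded, with 34-nt variable regions bearing direct-repeat seeds, single-nucleotide variants, half-site ablations and random human genomic background sequences. Incubation lasted 1 h with ligand-free nuclear receptor dimers in PBS pH 7.4, 2% milk, 0.02% Triton X-100, 1 mM DTT, 0.2 mg/mL BSA and 0.4 mg/ml salmon testes DNA. Antibodies against each partner (one per run) detected bound dimers, and fluorescence scans were regression-normalized. Binding z-scores take the random background probes as reference.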

[2] = system: LXRa:RXRa (NR concentration 270 nM, RXRa partner concentration 90 nM)
In short: as §1

[3] = system: LXRa homodimer (NR concentration 270 nM)
In short: as §1

[4] = system: LXRb:RXRa (NR concentration 270 nM, RXRa partner concentration 90 nM)
In short: as §1

[5] = system: LXRb homodimer (NR concentration 270 nM)
In short: as §1

[6] = system: PPARa:RXRa (NR concentration 270 nM, RXRa partner concentration 90 nM)
In short: as §1

[7] = system: PPARg:RXRa (NR concentration 180 nM, RXRa partner concentration 90 nM)
In short: as §1

[8] = system: PPARg:RXRa 270nM:90nM, anti-RXR (NR concentration 270 nM, RXRa partner concentration 90 nM)
In short: as §1

[9] = system: PPARg:RXRa 30nM:10nM, anti-RXR (NR concentration 30 nM, RXRa partner concentration 10 nM)
In short: as §1

[10] = system: PPARg:RXRa 90nM:30nM, anti-RXR (NR concentration 90 nM, RXRa partner concentration 30 nM)
In short: as §1

[11] = system: PPARg:RXRa DBDmut IVT, anti-RXR (DBD mutation: RXRa K156A/R161A, NR concentration 270 nM, RXRa partner concentration 90 nM)
In short: as §1

[12] = system: PPARg:RXRa IVT, anti-PPARg (NR concentration 270 nM, RXRa partner concentration 90 nM)
In short: as §1

[13] = system: PPARg DBDmut:RXRa IVT, anti-PPARg (DBD mutation: PPARg1 K132A/R137A, NR concentration 270 nM, RXRa partner concentration 90 nM)
In short: as §1

[14] = system: PPARg DBDmut IVT, anti-PPARg (DBD mutation: PPARg1 K132A/R137A, NR concentration 270 nM)
In short: as §1

[15] = system: PPARg homodimer (NR concentration 180 nM)
In short: as §1

[16] = system: PXR:RXRa (NR concentration 270 nM, RXRa partner concentration 90 nM)
In short: as §1

[17] = system: PXR homodimer (NR concentration 270 nM)
In short: as §1

[18] = system: RARa:RXR (NR concentration 270 nM, RXRa partner concentration 90 nM)
In short: as §1

[19] = system: RARa homodimer (NR concentration 270 nM)
In short: as §1

[20] = system: RARb:RXRa (NR concentration 270 nM, RXRa partner concentration 90 nM)
In short: as §1

Row | Sequence | PBM binding z-score [1] | PBM binding z-score [2] | PBM binding z-score [3] | PBM binding z-score [4] | PBM binding z-score [5] | PBM binding z-score [6] | PBM binding z-score [7] | PBM binding z-score [8] | PBM binding z-score [9] | PBM binding z-score [10] | PBM binding z-score [11] | PBM binding z-score [12] | PBM binding z-score [13] | PBM binding z-score [14] | PBM binding z-score [15] | PBM binding z-score [16] | PBM binding z-score [17] | PBM binding z-score [18] | PBM binding z-score [19] | PBM binding z-score [20]
1 | ATCTCTATGTAACCAAGTTCAGTGAATGCCGAAC | 0.239 | 0.344 | 0.727 | 0.489 | 0.572 | 0.351 | 0.288 | 0.822 | 0.337 | 0.387 | -0.0629 | 0.707 | 0.85 | 1.12 | 0.121 | 1.66 | 1.51 | 0.419 | 0.407 | 0.755
2 | CCTTAAGGGTCACTGACAGGTTATAGCATTTGGA | 7.39 | 5.66 | 0.887 | 5.01 | 0.447 | 6.24 | 6.29 | 6.19 | 2.45 | 4.77 | 3.94 | 4.19 | 0.865 | 0.0136 | 3.85 | 4.69 | 0.0863 | 5.85 | 1.33 | 5.18
3 | CCTCCTGGGCCACGAAAGGTCATTGATTCAGTGA | 3.25 | 5.1 | 4.52 | 4.15 | -0.0448 | 4.14 | 1.39 | 2.94 | 0.283 | 2.02 | 0.578 | 2.2 | -0.811 | -1.6 | 1.96 | 5.33 | 0.829 | 4.92 | 0.516 | 3.97
4 | CCTATTAGTTGATCATAAGGGCAACCGAAGCTCG | 0.383 | 0.258 | 0.608 | 0.291 | 0.94 | 0.433 | 0.394 | 0.295 | 0.0236 | 0.185 | 0.357 | 0.623 | 0.203 | 0.605 | 1.64 | 0.491 | 0.836 | 0.442 | 1.25 | 1.23
5 | ATATGTAGGTAATCGGGTCATTCAGTTTGCGCAT | 1.83 | 1.79 | 0.62 | 2.26 | 0.648 | 4.67 | 6.27 | 5.56 | 3.33 | 4.77 | 7.17 | 7.38 | 2.95 | 2.04 | 1.76 | 2.84 | 6.06 | 2.79 | 1.35 | 1.6
6 | CCTACTGGGCCACGAAACGTCATTGATTCAGTGA | -0.574 | -0.675 | -0.582 | -0.896 | -0.886 | 0.486 | 1.59 | 1.19 | -0.214 | 0.157 | 5.46 | 4.94 | 0.954 | 0.628 | -0.288 | -0.903 | -0.805 | -0.908 | -0.363 | 0.0906
7 | AGTCAAAGTTCAGGACGAGGTAACGTACAGCACG | 4.02 | 3.94 | 1.42 | 1.7 | 0.128 | 3.3 | 4.64 | 4.76 | 2.19 | 3.73 | -0.265 | 2.01 | 0.413 | 0.297 | 1.59 | 2.95 | 0.808 | 3.01 | 0.256 | 4.18
8 | TCGAGTAGGTTAGACGGGGCATTCAGCCAACATA | 0.121 | 0.00602 | -0.343 | 0.522 | -0.523 | 0.783 | 0.118 | 0.993 | 1.05 | 1.04 | 2.22 | 0.996 | -0.111 | 0.319 | -0.139 | -0.0359 | -0.369 | -0.135 | -0.49 | 0.612
9 | ACAGACAGGTGATGAAGGTAACTCGGGCTATCAT | -0.17 | 0.107 | -0.351 | -0.291 | -0.168 | 0.0611 | 0.471 | -0.0859 | -0.0607 | -0.242 | 0.382 | 0.0218 | -0.282 | -0.148 | 0.503 | -0.0935 | 0.344 | 0.209 | 0.291 | 0.263
10 | TCGAGTTGGTTACCAATGGGGCATTCAGCTTTCT | -0.51 | -0.505 | -1.1 | -0.17 | -0.988 | -0.0256 | -0.676 | 0.352 | 0.536 | 0.652 | 0.424 | -0.405 | -1.9 | -0.375 | -1.66 | -0.425 | -0.63 | -0.69 | -1.31 | -0.219
11 | ACTACTAGTTGACTTAGGGCAACCGATACGACGC | 0.249 | 0.17 | 0.195 | 0.0613 | 0.134 | 0.123 | 1.04 | 0.267 | 0.432 | 0.312 | 0.365 | 0.47 | 0.77 | 0.857 | 0.669 | 0.14 | -0.0753 | 0.458 | 0.347 | 0.59
12 | CGTCCAAGGTCAAGGTCAGTTAAAGAGACTCGAA | 7.98 | 6.08 | 1.79 | 4.95 | 1.26 | 6.11 | 6.45 | 6.18 | 2.97 | 5.03 | 3.64 | 4.64 | 0.996 | 0.327 | 3.84 | 5.2 | 1.12 | 5.74 | 1.83 | 5.81
13 | ATCTCTAGGTAATAGTTCAGTGAATCCCGAGGAT | 0.178 | 0.499 | 0.496 | 0.482 | 0.778 | 3.1 | 5.39 | 6.33 | 5.08 | 6.63 | 2.36 | 2.79 | 1.15 | 2.02 | 1.07 | 0.458 | 0.386 | 0.192 | 1.4 | 1.16
14 | TCGAGTAGGTTGCCAATGGGGCATTCAGCTTTCT | -0.454 | -0.408 | -0.785 | -0.313 | -0.788 | -0.0635 | -0.86 | 0.227 | 0.337 | 0.314 | 0.771 | 0.26 | -0.582 | -1.2 | -1.09 | -0.544 | -1.13 | -0.717 | -1.42 | -0.201
